# Laboratory results taken from paper PMC12820563, “FoxP3 forms a head-to-head dimer in vivo and stabilizes its multimerization on adjacent microsatellites”.
# Whole data set: some 16,000 sequences, median “rpm ratio (pull-down/input)” near 0.94, cut for the highest 2% near 1.7. Only a selection was taken, and the highest values are over-represented in it overall.
# Biological target: T1, MBP-FoxP1dN (Mus musculus, UniProt P58462 326-579)
# T1 sequence: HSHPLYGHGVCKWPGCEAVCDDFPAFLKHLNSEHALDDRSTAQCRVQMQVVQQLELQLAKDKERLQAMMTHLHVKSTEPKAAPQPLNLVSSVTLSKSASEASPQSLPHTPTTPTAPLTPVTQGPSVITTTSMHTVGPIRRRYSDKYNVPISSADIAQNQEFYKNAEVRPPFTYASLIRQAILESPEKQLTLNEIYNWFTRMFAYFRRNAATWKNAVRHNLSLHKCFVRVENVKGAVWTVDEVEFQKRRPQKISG
# Assay: PD-seq (MBP pull-down with sequencing); 20 mM Tris-HCl pH 7.5, 100 mM NaCl, 1.5 mM MgCl2, 0.4 uM protein, 0.1 uM dsDNA library, 30 min, room temperature, amylose pull-down; high values mean tight binding
# Conditions: protein: recombinant; tags: His6-MBP; chain copies: 2; dsDNA, one strand shown
# Procedure, shortened: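 E. coli-expressed mouse FoxP3 or FoxP1 fragment, N-terminus removed and tagged with His6-MBP, was used at 0.4 µM against 0.1 µM of a Klenow-filled degenerate double-stranded DNA library. After 30 min at room temperature in Tris pH 7.5 buffer with NaCl and MgCl2, complexes were pulled down on amylose resin and washed three times. Binding is pull-down over input reads-per-million enrichment from pooled replicates of the proteinase K-released, PCR-barcoded, Illumina-sequenced DNA.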
row,Sequence,binding signal
1,GATGATTGTTCTCCCAGCTGATGAATTCCCGTTTTCGAGTAAACAAATTTTCCTAATCTTTCTGTTCAAGCGCCATCTAC,0.97 RPM ratio (pull-down/input)
2,GATGATTGTTCTCCCAGCTGATGAATTATGACTGTCGAGTAAACAAATTTTCCTAATCTTTCTGTTCAAGCGCCATCTAC,0.934 RPM ratio (pull-down/input)
3,GATGATTGTTCTCCCAGCTGATGAATTGCTGAGATCGAGTAAACAAATTTTCCTAATCTTTCTGTTCAAGCGCCATCTAC,0.969 RPM ratio (pull-down/input)
4,GATGATTGTTCTCCCAGCTGATGAATTTGTTTGCTCGAGTAAACAAATTTTCCTAATCTTTCTGTTCAAGCGCCATCTAC,2.43 RPM ratio (pull-down/input)
5,GATGATTGTTCTCCCAGCTGATGAATTATCAAAATCGAGTAAACAAATTTTCCTAATCTTTCTGTTCAAGCGCCATCTAC,1.22 RPM ratio (pull-down/input)
6,GATGATTGTTCTCCCAGCTGATGAATTGTGTATTTCGAGTAAACAAATTTTCCTAATCTTTCTGTTCAAGCGCCATCTAC,1.75 RPM ratio (pull-down/input)
7,GATGATTGTTCTCCCAGCTGATGAATTGTTTTGTTCGAGTAAACAAATTTTCCTAATCTTTCTGTTCAAGCGCCATCTAC,1.97 RPM ratio (pull-down/input)
8,GATGATTGTTCTCCCAGCTGATGAATTATGTGTATCGAGTAAACAAATTTTCCTAATCTTTCTGTTCAAGCGCCATCTAC,1.92 RPM ratio (pull-down/input)
9,GATGATTGTTCTCCCAGCTGATGAATTTTTTGCATCGAGTAAACAAATTTTCCTAATCTTTCTGTTCAAGCGCCATCTAC,1.45 RPM ratio (pull-down/input)
10,GATGATTGTTCTCCCAGCTGATGAATTTCATAAATCGAGTAAACAAATTTTCCTAATCTTTCTGTTCAAGCGCCATCTAC,1.05 RPM ratio (pull-down/input)
11,GATGATTGTTCTCCCAGCTGATGAATTGTTTCCCTCGAGTAAACAAATTTTCCTAATCTTTCTGTTCAAGCGCCATCTAC,1.41 RPM ratio (pull-down/input)
12,GATGATTGTTCTCCCAGCTGATGAATTCAGATTATCGAGTAAACAAATTTTCCTAATCTTTCTGTTCAAGCGCCATCTAC,0.977 RPM ratio (pull-down/input)
13,GATGATTGTTCTCCCAGCTGATGAATTATGCCACTCGAGTAAACAAATTTTCCTAATCTTTCTGTTCAAGCGCCATCTAC,1.06 RPM ratio (pull-down/input)
14,GATGATTGTTCTCCCAGCTGATGAATTCTGTACTTCGAGTAAACAAATTTTCCTAATCTTTCTGTTCAAGCGCCATCTAC,0.932 RPM ratio (pull-down/input)
15,GATGATTGTTCTCCCAGCTGATGAATTCGCCCGATCGAGTAAACAAATTTTCCTAATCTTTCTGTTCAAGCGCCATCTAC,0.901 RPM ratio (pull-down/input)
16,GATGATTGTTCTCCCAGCTGATGAATTTACCCTCTCGAGTAAACAAATTTTCCTAATCTTTCTGTTCAAGCGCCATCTAC,1.06 RPM ratio (pull-down/input)

row,Sequence,binding signal
1,GATGATTGTTCTCCCAGCTGATGAATTTTATATATCGAGTAAACAAATTTTCCTAATCTTTCTGTTCAAGCGCCATCTAC,1.11 RPM ratio (pull-down/input)
2,GATGATTGTTCTCCCAGCTGATGAATTTTCATATTCGAGTAAACAAATTTTCCTAATCTTTCTGTTCAAGCGCCATCTAC,1.06 RPM ratio (pull-down/input)
3,GATGATTGTTCTCCCAGCTGATGAATTGTTGCATTCGAGTAAACAAATTTTCCTAATCTTTCTGTTCAAGCGCCATCTAC,1.87 RPM ratio (pull-down/input)
4,GATGATTGTTCTCCCAGCTGATGAATTCCAACTTTCGAGTAAACAAATTTTCCTAATCTTTCTGTTCAAGCGCCATCTAC,0.884 RPM ratio (pull-down/input)
5,GATGATTGTTCTCCCAGCTGATGAATTTACAAAATCGAGTAAACAAATTTTCCTAATCTTTCTGTTCAAGCGCCATCTAC,1.74 RPM ratio (pull-down/input)
6,GATGATTGTTCTCCCAGCTGATGAATTCGTATTGTCGAGTAAACAAATTTTCCTAATCTTTCTGTTCAAGCGCCATCTAC,2.07 RPM ratio (pull-down/input)
7,GATGATTGTTCTCCCAGCTGATGAATTATTCTAATCGAGTAAACAAATTTTCCTAATCTTTCTGTTCAAGCGCCATCTAC,1.2 RPM ratio (pull-down/input)
8,GATGATTGTTCTCCCAGCTGATGAATTCCTAGGTTCGAGTAAACAAATTTTCCTAATCTTTCTGTTCAAGCGCCATCTAC,0.762 RPM ratio (pull-down/input)
9,GATGATTGTTCTCCCAGCTGATGAATTTGAGTTATCGAGTAAACAAATTTTCCTAATCTTTCTGTTCAAGCGCCATCTAC,1.04 RPM ratio (pull-down/input)
10,GATGATTGTTCTCCCAGCTGATGAATTGGAAGCGTCGAGTAAACAAATTTTCCTAATCTTTCTGTTCAAGCGCCATCTAC,0.893 RPM ratio (pull-down/input)
11,GATGATTGTTCTCCCAGCTGATGAATTATTGATTTCGAGTAAACAAATTTTCCTAATCTTTCTGTTCAAGCGCCATCTAC,1.72 RPM ratio (pull-down/input)
12,GATGATTGTTCTCCCAGCTGATGAATTTATTGAATCGAGTAAACAAATTTTCCTAATCTTTCTGTTCAAGCGCCATCTAC,1.28 RPM ratio (pull-down/input)
13,GATGATTGTTCTCCCAGCTGATGAATTGAATGGCTCGAGTAAACAAATTTTCCTAATCTTTCTGTTCAAGCGCCATCTAC,0.823 RPM ratio (pull-down/input)
14,GATGATTGTTCTCCCAGCTGATGAATTTTGTACATCGAGTAAACAAATTTTCCTAATCTTTCTGTTCAAGCGCCATCTAC,1.22 RPM ratio (pull-down/input)
15,GATGATTGTTCTCCCAGCTGATGAATTGTTATTTTCGAGTAAACAAATTTTCCTAATCTTTCTGTTCAAGCGCCATCTAC,3.47 RPM ratio (pull-down/input)
16,GATGATTGTTCTCCCAGCTGATGAATTTGATATTTCGAGTAAACAAATTTTCCTAATCTTTCTGTTCAAGCGCCATCTAC,1.13 RPM ratio (pull-down/input)
